Compounds without any hit were thinned out: in the full panel of roughly 83,000, 20% have a hit.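 Note: values are percent growth. 100 is the growth of untreated cells, values between 100 and 0 indicate rising inhibition; between -100 and 0 indicates cell death.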 Values without a mark were called inactive. Activity calls are given as the source filed them. Rule for the calls: active = growth percent below 10; inactive = the rest.

Some test systems named below: SR leukemia; RPMI-8226 leukemia; OVCAR-8 ovarian; OVCAR-5 ovarian; OVCAR-4 ovarian; SK-OV-3 ovarian; IGROV1 ovarian; OVCAR-3 ovarian; HS 578T breast; NCI/ADR-RES ovarian; T-47D breast; BT-549 breast; MDA-MB-435 melanoma; SW-620 colon; MCF7 breast; HCT-116 colon; HCC-2998 colon; KM12 colon.
Holding throughout (assay): NCI-60 one-dose screen, 48 h (100 = growth as untreated, 0 = no growth, -100 = all killed)
Common to all, as to conditions: 10 µM unless noted

`[2H]c1nc(=Nc2cc(NC(=O)C=C)c(N(C)CCN(C)C)cc2OC)[nH]c(-c2cn(C([2H])([2H])[2H])c3ccccc23)c1[2H]`: the growth with SR leukemia is -13.7% (active); in the test with RPMI-8226 leukemia it was 19%; in the test on OVCAR-8 ovarian, 53.3%; in the test on OVCAR-5 ovarian, 54.2%; in the test with OVCAR-4 ovarian it was 57.6%; in the test with SK-OV-3 ovarian it was 3.49% (active). In addition, the growth with IGROV1 ovarian is 19.1%; in the test on OVCAR-3 ovarian, 50.6%; in the test with HS 578T breast, 63.7%; in the test on NCI/ADR-RES ovarian, 39.1%; in the test on T-47D breast it was 33%; in the test with BT-549 breast, 62.9%. The growth is 22.2% in the test on MDA-MB-435 melanoma; 21.1% in the test on SW-620 colon; 23.4% in the test with MCF7 breast; 13.7% in the test with HCT-116 colon; 51% in the test on HCC-2998 colon; 65.3% in the test on KM12 colon.

As to `COC1(OC)N=C(N)C2(C#N)C3(C(=O)Nc4ccccc43)C12C#N` (configuration not stated), the growth in the test on SR leukemia is 6.82% (active); in the test with RPMI-8226 leukemia, 49.7%; with OVCAR-8 ovarian, 94.2%; in the test on OVCAR-5 ovarian, 65.1%; in the test with OVCAR-4 ovarian it was 60%; in the test on SK-OV-3 ovarian, 77.4%. In addition, the growth was 63.5% with IGROV1 ovarian; 84% with OVCAR-3 ovarian; 67.2% in the test with HS 578T breast; 100% in the test with NCI/ADR-RES ovarian; 95.8% in the test with T-47D breast; 62.5% with BT-549 breast. Further, the growth in the test with MDA-MB-435 melanoma is 91.7%; in the test with SW-620 colon it was 94.9%; in the test on MCF7 breast, 86.7%; in the test with HCT-116 colon, 81.6%; with HCC-2998 colon it was 103%; with KM12 colon, 101%.

On to `CC(=O)C(CO)C(=O)Nc1ccccc1` (configuration not stated), for which the growth was 94.8% in the test on SR leukemia; 103% with RPMI-8226 leukemia; 109% in the test with OVCAR-8 ovarian; 102% in the test on OVCAR-5 ovarian; 98% with OVCAR-4 ovarian; 93.8% with SK-OV-3 ovarian. Further, the growth is 105% with IGROV1 ovarian; 110% with OVCAR-3 ovarian; 118% in the test on HS 578T breast; 103% in the test with NCI/ADR-RES ovarian; 94.5% with T-47D breast; 106% in the test with BT-549 breast. In addition, the growth was 106% in the test with MDA-MB-435 melanoma; 109% in the test with SW-620 colon; 91.5% in the test on MCF7 breast; 106% with HCT-116 colon; 99.3% in the test on HCC-2998 colon; 104% in the test on KM12 colon.

Consider `COc1ccc(CNCCCN2C(=O)c3ccc4c5c(ccc(c35)C2=O)C(=O)N(CCCNCc2ccc(OC)c(OC)c2OC)C4=O)c(OC)c1OC`, for which the growth was -55.4% (active) in the test with SR leukemia; -42.3% (active) in the test with RPMI-8226 leukemia; -51.1% (active) in the test on OVCAR-8 ovarian; -55.4% (active) in the test with OVCAR-5 ovarian; -97.3% (active) in the test with OVCAR-4 ovarian; -77.4% (active) in the test on SK-OV-3 ovarian. Further, the growth with IGROV1 ovarian is -79.6% (active); in the test with OVCAR-3 ovarian, -91.8% (active); in the test on HS 578T breast, -38.2% (active); with NCI/ADR-RES ovarian, -36.5% (active); in the test with T-47D breast it was -40.1% (active); in the test with BT-549 breast it was -90.5% (active). The growth in the test with MDA-MB-435 melanoma is -87.5% (active); in the test on SW-620 colon, -94.6% (active); in the test with MCF7 breast it was -85% (active); in the test with HCT-116 colon, -71.2% (active); in the test on HCC-2998 colon, -92.8% (active); in the test on KM12 colon, -89.9% (active).

As to `Oc1ccc(N=Nc2ccc(N=Nc3ccccc3)cc2)cc1`, the growth was 43.1% in the test with SR leukemia; 24.8% in the test on RPMI-8226 leukemia; 23.1% in the test on OVCAR-8 ovarian; 79.3% in the test on OVCAR-5 ovarian; 76% in the test with OVCAR-4 ovarian; 42.6% in the test on SK-OV-3 ovarian. Further, the growth is 53.6% in the test on IGROV1 ovarian; 18.3% with OVCAR-3 ovarian; 91.8% with HS 578T breast; 43.4% with NCI/ADR-RES ovarian; 16.4% in the test with T-47D breast; 49% with BT-549 breast. Further, the growth is 19.6% with MDA-MB-435 melanoma; 44.7% in the test on SW-620 colon; 22.8% in the test with MCF7 breast; 33.3% with HCT-116 colon; 17.2% with HCC-2998 colon; 27.8% in the test on KM12 colon.

Take `CCCC(=O)NNc1[nH]c(-c2ccc(OC)cc2)cc1C(=O)OCC`: the growth in the test with SR leukemia was 106%; with RPMI-8226 leukemia it was 98.4%; in the test with OVCAR-8 ovarian it was 110%; with OVCAR-5 ovarian it was 95.7%; with OVCAR-4 ovarian, 117%; in the test on SK-OV-3 ovarian, 113%. Also, the growth is 18.1% in the test with IGROV1 ovarian; 90% with OVCAR-3 ovarian; 97.7% in the test on HS 578T breast; 106% in the test with NCI/ADR-RES ovarian; 63.9% with T-47D breast; 99.4% with BT-549 breast. In addition, the growth in the test with MDA-MB-435 melanoma was 95.2%; in the test on SW-620 colon, 95.5%; in the test with MCF7 breast, 104%; in the test with HCT-116 colon, 109%; with HCC-2998 colon it was 75.2%; with KM12 colon it was 98.9%.

In the case of `COc1ccc(C(O)(c2ccccc2)C(C(=O)O)c2ccccc2)cc1` (configuration not stated), the growth is 103% with SR leukemia; 95.5% with RPMI-8226 leukemia; 107% with OVCAR-8 ovarian; 102% in the test on OVCAR-5 ovarian; 98% in the test on OVCAR-4 ovarian; 102% in the test with SK-OV-3 ovarian. Also, the growth was 104% with IGROV1 ovarian; 114% in the test with OVCAR-3 ovarian; 114% in the test with HS 578T breast; 108% in the test on NCI/ADR-RES ovarian; 86% in the test with T-47D breast; 94.7% in the test with BT-549 breast. The growth was 117% in the test on MDA-MB-435 melanoma; 107% with SW-620 colon; 114% in the test with MCF7 breast; 97.2% with HCT-116 colon; 102% in the test on HCC-2998 colon; 93.9% with KM12 colon.

`COc1cc(NC(C)CCCN)c2nc(C)ccc2c1OC` (configuration not stated): the growth in the test on SR leukemia was 17.7%; in the test on RPMI-8226 leukemia, 69.1%; with OVCAR-8 ovarian, 119%; in the test with OVCAR-5 ovarian, 95.6%; in the test with OVCAR-4 ovarian it was 94.6%; in the test on SK-OV-3 ovarian it was 107%. Moreover, the growth is 103% in the test with IGROV1 ovarian; 64.1% in the test on OVCAR-3 ovarian; 105% with HS 578T breast; 101% in the test with NCI/ADR-RES ovarian; 90.5% with T-47D breast; 103% in the test with BT-549 breast. Besides, the growth is 121% with MDA-MB-435 melanoma; 104% in the test with SW-620 colon; 47.1% in the test with MCF7 breast; 102% in the test on HCT-116 colon; 87.2% in the test with HCC-2998 colon; 103% with KM12 colon.

In the case of `CCNc1nnc(COc2ccc(CNC(=O)CCCC/C=C/C(C)C)cc2OC)o1`, the growth is 89% in the test on SR leukemia; 95.5% in the test with RPMI-8226 leukemia; 106% in the test on OVCAR-8 ovarian; 103% in the test on OVCAR-5 ovarian; 103% in the test with OVCAR-4 ovarian; 91.5% in the test on SK-OV-3 ovarian. Moreover, the growth with IGROV1 ovarian is 103%; in the test on OVCAR-3 ovarian it was 106%; in the test on HS 578T breast, 98.6%; in the test with NCI/ADR-RES ovarian, 102%; with T-47D breast, 81%; in the test on BT-549 breast it was 102%. In addition, the growth in the test on MDA-MB-435 melanoma was 104%; in the test with SW-620 colon, 110%; in the test with MCF7 breast, 95.2%; in the test with HCT-116 colon, 87.2%; in the test on HCC-2998 colon, 103%; with KM12 colon it was 98.2%.

The record behind these values is PubChem BioAssay (NCI).
